POLH inh – blocks human DNA polymerase eta activity. recombinant Pol eta, fluorescent DNA replication assay. AID 588591. Potency, µM (titrated, usually from 114 µM), for the others: at the top dose activity change, negative = inhibition, most hits filed as inhibitors. hit rate 1.2% among 390,000. Q9Y253; further: on the % scale 0 is the no-effect control and ±100 the full control effect
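Fluorescent replication assay: 50 nM final substrate added after a 15 min room-temperature compound preincubation with 10 nM enzyme. Signal taken at 0 min and again at 10 min.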
Pol iota inh – DNA polymerase iota (human) inhibition; Q9UNA4; Pol iota fluorescent replication assay, 10 min; Potency, µM (top dose mostly 115 µM), inactives show top-dose activity, negative = inhibition, most hits filed as inhibitors; hit rate 1% among 390,000; AID 588590
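Pol iota at 10 nM preincubated 15 min with compounds at room temperature; reaction started with fluorescent substrate, 50 nM final. Fluorescence read kinetically at 0 and 10 min; buffer-only wells as negative control.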
WRN inhibitor – WRN helicase (human) inhibition; Q14191; hit rate 0.46% among 360,000; WRN helicase unwinding, fluorescent forked duplex, kinetic; AID 651768; Potency, µM (highest dose often 114 µM), without a hit: top-dose activity change, negative = inhibition, usual class: inhibitors; further: on the % scale 0 is the no-effect control and ±100 the full control effect; nearly all actives have a fitted effect of over 55% in size
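Enzyme (20 nM final) and test compound sit together 15 min at room temperature before substrate addition. Substrate is a single-forked duplex oligonucleotide (100 nM) labelled with fluorophore and quencher, with 2 mM ATP; helicase unwinding raises red fluorescence, read kinetically.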
Pol kappa inh – DNA polymerase kappa (human) inhibition; Q9UBT6; purified Pol kappa, fluorescent DNA synthesis assay, 10 min; Potency, µM (titrated, usually from 107 µM), for the others: at the highest dose activity, negative = inhibition, usual class: inhibitors; hit rate 0.53% among 400,000; further: on the % scale 0 is the no-effect control and ±100 the full control effect
Target sequence (Q9UBT6 whole entry, looked up): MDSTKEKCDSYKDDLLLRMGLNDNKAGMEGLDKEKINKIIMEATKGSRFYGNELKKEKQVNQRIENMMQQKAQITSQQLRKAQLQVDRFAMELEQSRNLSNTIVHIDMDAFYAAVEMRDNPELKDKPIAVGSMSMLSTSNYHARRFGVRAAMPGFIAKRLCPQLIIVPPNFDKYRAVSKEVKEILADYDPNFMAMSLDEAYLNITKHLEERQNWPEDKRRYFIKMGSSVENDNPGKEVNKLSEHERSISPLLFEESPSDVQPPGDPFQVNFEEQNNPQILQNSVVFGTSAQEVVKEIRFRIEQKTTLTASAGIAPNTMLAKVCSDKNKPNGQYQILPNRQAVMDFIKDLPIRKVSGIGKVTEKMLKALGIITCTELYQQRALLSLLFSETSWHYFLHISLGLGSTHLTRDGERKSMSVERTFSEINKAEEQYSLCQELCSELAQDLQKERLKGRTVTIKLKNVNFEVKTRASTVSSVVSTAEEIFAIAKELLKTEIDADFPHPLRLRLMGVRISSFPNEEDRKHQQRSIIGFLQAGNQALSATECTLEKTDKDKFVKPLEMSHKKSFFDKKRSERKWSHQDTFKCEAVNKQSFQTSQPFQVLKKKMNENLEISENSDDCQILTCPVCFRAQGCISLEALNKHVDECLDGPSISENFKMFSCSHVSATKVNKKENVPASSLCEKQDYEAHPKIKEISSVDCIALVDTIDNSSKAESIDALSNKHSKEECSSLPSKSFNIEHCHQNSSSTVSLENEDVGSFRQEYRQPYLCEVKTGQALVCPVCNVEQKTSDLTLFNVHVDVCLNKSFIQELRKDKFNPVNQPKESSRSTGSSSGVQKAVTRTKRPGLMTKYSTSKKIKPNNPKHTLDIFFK
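Readout: fluorescence, taken kinetically at 0 and 10 min. Conditions: 10 nM Pol kappa, 15 min RT compound preincubation, 50 nM substrate final. Controls: enzyme-free buffer wells.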
L3MBTL1 block – L3MBTL1 (human) inhibition | Q9Y468 | AlphaScreen L3MBTL1–H3K9me1 peptide binding | Potency, µM (highest dose often 57.1 µM), for inactives: at the highest dose activity, negative = inhibition, most hits filed as inhibitors | hit rate 0.66% among 230,000 | AID 485360; further: on the % scale 0 is the no-effect control and ±100 the full control effect; nearly all actives have a fitted effect of over 60% in size
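Displacement of a biotinylated histone H3(1-15) peptide monomethylated at Lys9 (75 nM) from L3MBTL1 (50 nM) was measured by AlphaScreen after a 30 min room-temperature compound incubation; cefsulodin titration served as intraplate control.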
POLB inh – blocks human DNA polymerase beta activity. Pol beta primer extension/strand displacement, fluorescence kinetic. Potency, µM (top dose mostly 114 µM), for the others: at the top dose activity change, negative = inhibition, actives largely listed as inhibitors. hit rate 1.3% among 340,000; further: on the % scale 0 is the no-effect control and ±100 the full control effect
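Curves were derived by four-parameter Hill fits of normalized qHTS data. The kinetic fluorescent primer-extension read was taken at 0 and 10 min after 50 nM substrate, following a 15 min room-temperature preincubation of 10 nM enzyme with compounds.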
* hit, by the source's call; ? = inconclusive; nt = no result shown; [ ] = dose if it differs, or a comment. A selection: hits, their analogues and other compounds. The true share with any hit is near 2.5%. The call rests on the fitted dose curve; in most records, active means well fitted curve in the direction sought with a large enough effect; inconclusive means small, poorly fitted or top-dose-only effect, or another doubt; inactive means no such curve, though single readings can be large; an effect the other way counts as inactive or inconclusive. Potency means the concentration at half of the fitted maximal effect.

SMILES	POLH inh	Pol iota inh	WRN inhibitor	Pol kappa inh	L3MBTL1 block	POLB inh
Cc1ccc(S(=O)(=O)Nc2cc(=O)[nH]c(SCC(=O)Nc3cccc(C)c3)n2)cc1	1.4%	50.1µM*	-24.2%	?	nt	-2.4%
CC12CCC(C(N)=O)(c3nc4ccccc4nc31)C2(C)C (stereo not given)	-4.6%	-9.1%	-5.4%	1.0%	-3.3%	89.1µM*
C=CCN(CC=C)C(=O)c1cc2ccccc2c(=O)o1	-3.7%	?	11.5%	7.1%	11.4%	3.3%
COc1ccccc1OC(C)C(=O)N1CCN(CCc2ccccn2)CC1 (stereo not given)	-13.5%	32.6%	nt	-15.8%	nt	-8.0%
CCc1cccc(CC)c1NC(=O)CSc1nc2ccc(N3C(=O)C4C5C=CC(C5)C4C3=O)cc2s1 (stereo not given)	-13.2%	-6.3%	7.8%	-1.1%	nt	-16.5%
CC(=O)Nc1ccc2c(c1)Cc1cc(N3C(=O)C=CC3=O)ccc1-2	-2.4%	?	35.5µM*	-4.7%	nt	nt
CC(C)(C)NC(=O)NC(=O)CSc1nnc(COc2ccccc2Cl)o1	-15.8%	0.6%	-11.3%	-3.7%	nt	-2.2%
CCOC(=O)c1cnc(Cc2ccccc2)[nH]c1=O	-18.7%	20.4%	-0.1%	-12.7%	8.3%[2.29 µM]	0.8%
Cc1ccc(C2CC(=O)Oc3cc4c(cc32)OCO4)cc1 (stereo not given)	nt	nt	nt	44.7µM*	nt	nt
COCCN(C(=O)COC(=O)CC(C)c1ccccc1)c1c(N)n(Cc2ccccc2)c(=O)[nH]c1=O (stereo not given)	-3.4%	52.7%	4.9%	5.6%	-2.4%	nt
Oc1ccc(-c2nc(-c3ccc(O)c(O)c3)cs2)cc1	?	?	?	?	-27.5%	39.8µM*
N#CC(C#N)=C1NC2(CCCCC2)Cc2ccccc21	-14.9%	31.4%	-2.8%	-9.6%	-0.9%	-16.5%
CC(=O)Nc1ccc(S(=O)(=O)N2CCC(c3ccncc3)CC2)cc1	-15.4%	3.6%	nt	-4.7%[60.1 µM]	nt	1.7%
O=C(O)Cn1nnc(-c2ccc(OCc3ccccc3)cc2)n1	-15.5%	50.1%	4.0%	0.5%	nt	nt
O=C(CSCCO)Nc1cccc(C(F)(F)F)c1	-18.2%	-11.9%[58.9 µM]	7.0%	-2.3%	6.0%	-23.3%
NS(=O)(=O)c1ccc(CCNC(=O)c2ccc(C(=O)c3ccccc3)cc2)cc1	-9.1%	?	-30.8%	-2.3%	nt	0.8%
Cc1nnc(N/N=C/c2cc([N+](=O)[O-])c(N3CCC(C)CC3)cc2N2CCC(C)CC2)n1N	-16.5%	3.98µM*	-17.1%[57.1 µM]	-13.3%	nt	-22.8%
CCCCNC(=O)N(O)C1N(/N=C/c2cccnc2)C(=S)SC1(C)C (stereo not given)	-16.2%	6.6%	-2.5%	7.5%	nt	-12.2%
COC(=O)CC1Oc2ccccc2-n2cc(-c3ccc(F)cc3)nc21 (stereo not given)	1.0%	-2.0%	nt	6.6%	nt	4.1%
Cc1ccc(-c2ccc(=O)n(CC(=O)NCc3ccco3)n2)cc1	-12.1%	15.6%	-2.5%	-2.5%	5.4%	8.0%
CCOC(=O)C1=C(C)N=c2s/c(=C\c3ccc(OCC(=O)O)cc3)c(=O)n2C1c1ccccc1OC (stereo not given)	39.8µM*	16.6%	-3.0%	-6.1%	nt	12.5%
O=c1c2ccccc2sc2ccccc12	8.9%	116.3%	?	-6.2%	nt	nt
COC(=O)c1ccccc1NC(=O)c1cc2nc(C3CC3)cc(C(F)(F)F)n2n1	79.4µM*	?	-4.9%[57.1 µM]	-21.7%	6.8%	50.1µM*
NC(C(=O)O)C(O)c1ccc(O)c(O)c1 (stereo not given)	nt	nt	nt	0.238µM*	nt	nt
O=C(NNC(=O)c1cccc(-n2cccc2)c1)c1ccc(F)cc1	14.1µM*	50.1µM*	?	?	22.4µM*	nt
SMILES	POLH inh	Pol iota inh	WRN inhibitor	Pol kappa inh	L3MBTL1 block	POLB inh
O=C(COC(=O)c1ccccn1)NC1CCCCC1	6.8%	33.0%	4.3%	-5.6%	-2.7%	-17.3%
CC1=Nc2ccccc2/C1=C/c1c(N)n2c(S(=O)(=O)C(C)C)nsc2nc1=O	?	49.9%	?	-20.7%	nt	-15.9%
CCCCC1=CC2=C(c3ccco3)C(=O)C(C)(OC(=O)c3ccc(OC)cc3)C(=O)C2=CN1Cc1ccco1 (stereo not given)	-14.8%	3.98µM*	-0.2%	50.1µM*	nt	10µM*
Cc1c(Cl)cccc1NC(=O)Cn1nnc(C(=O)NCc2cccs2)c1N	79.4µM*	89.1µM*	?	-26.0%	0.1%	?
CCOC(=O)C1=C(O)/C(=C\c2ccc(CNS(=O)(=O)c3ccc(Br)cc3)o2)N=C1C	22.4µM*	15.8µM*	44.7µM*	50.1µM*	-8.6%	-23.8%
Cc1c(N)cc(N)cc1C(=O)O	7.7%	44.7µM*	-4.1%	89.1µM*	nt	29.9%
CCOC(=O)c1c(C)oc2c(F)c(F)c(F)c(F)c2c1=O	?	?	-17.2%[57.1 µM]	79.4µM*	-7.8%	-22.3%
CC1CCN(C2=C(NS(=O)(=O)c3ccc(Br)cc3)C(=O)c3ccccc3C2=O)CC1	-11.8%	7.08µM*	-10.7%	-16.7%	nt	34.6%
O=C(N/N=C/C(Br)=C/c1ccccc1)c1n[nH]c2c1CCC2	?	3.55µM*	-20.5%	?	nt	3.0%
Cc1cccc(S(=O)(=O)Nc2cccc3c2C(=O)c2ccccc2-3)c1	-21.5%	19.3%	-7.8%	-13.5%	-4.7%	-12.3%
CCOC(=O)c1cn(C2CC2)c2c(F)c(NCCCN(C)C)c(F)cc2c1=O	-17.7%	49.9%	-2.6%	-11.1%	nt	nt
COc1cc(OC)nc(C(NC(=O)C2CCN(Cc3ccc(Oc4ccccc4)cc3)CC2)c2ccc(F)cc2)n1 (stereo not given)	nt	nt	7.0%	nt	nt	nt
COc1ccc(N2Cc3cccc(C(=O)Nc4ccc(F)cc4)c3C2=O)cc1	?	?	nt	?	nt	6.31µM*
COC(=O)c1ccc(-n2nnc(-c3nsc(NC(=O)c4ccc(Cl)cc4)n3)c2C)cc1	-22.8%	?	nt	-8.7%	nt	56.2µM*
O=C(CN1CC(c2ccccc2)CC1=O)OCc1ccccc1F (stereo not given)	-13.4%	21.7%	-2.2%	0.6%	-5.2%	-1.5%
COC(=O)CCC(=O)N1CCCC(C(=O)c2cc(F)ccc2F)C1 (stereo not given)	-14.2%	71.4%	10.8%	-5.6%	1.2%	0.4%
COc1cc2c3cc1OCc1c(O)c(OC)cc4c1C(Cc1ccc(cc1)Oc1cc(ccc1O)CC3N(C)CC2)N(C)CC4 (stereo not given)	nt	-6.1%	nt	-11.1%	nt	nt
CCOC(=O)C1=C(Cc2ccc(F)cc2)C(=O)c2ccccc2C1=O	?	?	50.1µM*	-19.4%	nt	4.6%
CCc1nnc(N/N=C/c2ccc(N3CCC(C)CC3)c([N+](=O)[O-])c2)n1N	-14.2%	8.91µM*	-1.4%[11.6 µM]	-24.7%	-5.0%	-0.4%
CC(=O)N1CCn2c3c(c(=O)c4cc(C)ccc42)CCC31 (stereo not given)	3.5%	22.4µM*	-11.2%[57.1 µM]	-21.8%	nt	-3.1%
CCOc1ccc2oc(=O)cc(CN3CCN(Cc4ccc(C)cc4)CC3)c2c1	-17.9%	23.8%	nt	0.5%	nt	0.4%
Cc1ccc(S(=O)(=O)N2CCC(C)CC2)cc1C(=O)NCCN1CCOCC1	-19.0%	5.4%	0.8%	-3.3%	nt	38.2%
O=C(NCc1ccccc1Br)c1cccc2c1C(=O)c1ccc(N3CCOCC3)cc1S2(=O)=O	nt	nt	nt	nt	-6.6%	nt
O=C(O)CN1C(=O)/C(=C\c2ccccc2OCc2ccc(F)cc2)SC1=S	?	?	-10.4%[11.6 µM]	-26.6%	nt	?

High-throughput results from PubChem BioAssay.
